# From PubChem BioAssay (NCATS)
# Records with an inconclusive call do not appear. Activity calls are given as the source filed them. Unless noted, calls follow the shape of the dose curve; as a rule, active = well fitted curve in either direction with a large enough effect (not every such curve was filed as active); inconclusive = small, poorly fitted or top-dose-only effect, or another doubt; inactive = flat fitted curve, though single readings scatter.
# Columns and labels:
# [1] = target: Lysosomal acid glucosylceramidase (Homo sapiens) (UniProt P04062); test: Glucocerebrosidase-p2 (AID 348; in the data active = potency below about 10 µM; also: potency is read from the fitted curve at half-maximal effect); settings: purified GBA, blue fluorogenic substrate, 40 min
# Outline: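 Normal human glucocerebrosidase (0.2 nM) with blue fluorogenic substrate (80 uM final) in citrate/phosphate pH 5.9 with 10mM sodium taurocholate, 0.01% tween-20; 40 min RT, NaOH/glycine stop; fluorescence Ex 365/Em 440; AC50 from a titration from 0.6 nM upwards.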
# [2] = AP1 Signaling Pathway (AID 357); settings: ME-180 AP-1-bla reporter, EGF-induced, beta-lactamase ratio, 5 h; at 7.69 µM (top of the series) unless noted;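 also: ME-180 reporter cells stimulated with EGF at its EC50 level; % is scaled to controls: 0 for no effect and ±100 for the full control effect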
# Outline: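 AP-1-bla ME-180 cells, Opti-MEM + 0.5% dialyzed FBS, plated overnight 37 °C. Cpd titration + EC50 EGF, 5 h 37 °C. CCF4 2.5 h RT; ex 405, em 460/530 ratio → %activity, AC50.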
# [3] = target: Cytochrome P450 1A2 (Homo sapiens) (UniProt P05177); test: p450-cyp1a2 (AID 410; calls by dose curve; also: potency is read from the fitted curve at half-maximal effect;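 as to activity change, negative = inhibition: -100% = full effect of reference inhibitor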); settings: recombinant CYP1A2, luciferin-ME demethylation, luminescence; series mostly up to 57 µM
# Outline: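 Read-out is luminescence from luciferin produced by CYP1A2 demethylation of Luciferin-ME (100uM, at Km). Detection reagent stopped the 60 min NADPH-dependent reaction; signals were normalized to 57 uM furafylline.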
# [4] = NFAT Signaling Pathway (AID 444); settings: Jurkat NFAT-bla M1, carbachol, beta-lactamase ratio, 5 h; at 7.69 µM (top of the series) unless noted;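 also: carbachol stimulus at about its EC50 of 1 µM final; % is scaled to controls: 0 for no effect and ±100 for the full control effect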
# Outline: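 Jurkat cells with NFAT-driven β-lactamase reporter and co-expressed M1 receptor, stimulated with carbachol (final 1 uM, ~EC50), compound titration, 5 h at 37 °C. CCF4 loaded 1 h at RT; 460/530 nm ratio gave %activity and AC50.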
# [5] = target: Glucocorticoid receptor (Homo sapiens) (UniProt P04150); test: GR-EFC Redistribution (AID 451; calls by dose curve; also: potency is read from the fitted curve at half-maximal effect); settings: CHO-K1 GR-EFC translocation, beta-gal luminescence, 2 h
# Outline: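 CHO-K1 cells expressing nuclear EA and GR-ED fragments of b-gal; compounds titrated up to 46 uM final, 2 h at 37 C. GR nuclear translocation read as complemented b-gal luminescence after 1 h RT detection.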
# [6] = target: Mitogen-activated protein kinase 10 (Mus musculus) (UniProt Q61831); test: JNK3 AlphaScreen Assay (AID 530); settings: JNK3 lysate, c-Jun phosphorylation; series mostly up to 57.1 µM;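 also: kinase came from lysate of stimulated human HepG2 cells; signal reports phosphorylation of biotinylated GST-cJun 1-79 at Ser73 with 10 µM ATP; % is scaled to controls: 0 for no effect and ±100 for the full control effect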
# Outline: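 HepG2 lysate (IL-1b/TNFa pre-activated) + biotin-GST-cJun 1-79 + anti-pSer73 cJun; cpd titration, 15 min RT; ATP 10 uM start; Tris pH 7.6, MgCl2, DTT, vanadate; beads in EDTA buffer; AlphaScreen.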
# [7] = target: 3',5'-cyclic-AMP phosphodiesterase 4B (Homo sapiens) (UniProt Q07343); test: qHTS Assay for Inhibitors of PDE-IV (AID 607; active = well fitted activation curve with a large enough effect in the main read-out, with a control signal flat, not every such curve was filed as active; also: % of control where 0% means no effect); settings: HEK293 ACTOne CNG channel cells, membrane potential fluorescence; series mostly up to 22.9 µM
# Outline: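 ACTOne HEK293 cells carry a modified cAMP-gated CNG channel and express endogenous PDE4; plated 1000 cells/well, compounds up to 22.9 uM final. Membrane-potential dye fluorescence (ex 535/em 590) was read; parental cells received 10 uM forskolin + 100 uM RO 20-1724.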
# [8] = target: Cytochrome P450 3A4 (Homo sapiens) (UniProt P08684); test: qHTS Assay for Activators of Cytochrome P450 3A4 (AID 885; active = well fitted curve in the direction sought with a large enough effect; an effect the other way counts as inactive or inconclusive; also: nearly all actives have a fitted effect of over 65% in size); settings: recombinant CYP3A4, Luciferin-PPXE luminescence, 60 min; series mostly up to 57.1 µM
# Outline: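 CYP3A4 activity: Luciferin-PPXE O-dealkylation, 25uM substrate, 200mM KPO4, RT throughout. Read-out is luciferase luminescence; higher values reflect activation.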
# [9] = target: Cytochrome P450 2C19 (Homo sapiens) (UniProt P33261); test: qHTS Assay for Inhibitors and Substrates of Cytochrome P450 2C19 (AID 899; active = well fitted curve in the direction sought with a large enough effect; an effect the other way counts as inactive or inconclusive; also: % is scaled to controls: 0 for no effect and ±100 for the full control effect; nearly all actives have a fitted effect of over 60% in size); settings: recombinant CYP2C19, luciferin-H EGE luminescence; series mostly up to 57.1 µM
# Outline: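 5 nM human CYP2C19 with 10uM Luciferin-H EGE (at KM) in 50mM KPO4, compound preincubated 10 min at 37C, then NADPH regeneration for 60 min at 37C. Luciferin read by luminescence after detection reagent; normalized to 57uM ketoconazole as full inhibition.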
# [10] = qHTS Assay for Lipid Storage Modulators (AID 1519; calls by dose curve); settings: Drosophila S3 cells, BODIPY lipid droplet/cell ratio, laser cytometry, cells loaded with oleic acid; for activity change, negative = inhibition: at 57.5 µM (top of the series)
# Outline: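 Cells seeded at 5,000 per well were treated with compounds over a concentration series and loaded with oleic acid (400 uM, as added). Lipid droplet fluorescence (488 nm excitation, 500-530 nm channel) was read by laser-scanning cytometry and normalized to 20 uM Triacsin C.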
# [11] = Primary qHTS for small molecule stabilizers of the endoplasmic reticulum resident proteome: Secreted ER Calcium Modulated Protein (SERCaMP) assay (AID 1508630; active = well fitted curve in the direction sought with a large enough effect; an effect the other way counts as inactive or inconclusive; also: % is scaled to controls: 0 for no effect and ±100 for the full control effect); settings: SH-SY5Y GLuc-SERCaMP (Gaussia luciferase released on ER calcium loss) secretion, thapsigargin, luminescence; series mostly up to 38.4 µM
# Outline: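 The SH-SY5Y reporter protocol was run at 3 concentrations up to 38.3 uM (primary) or 11 concentrations (follow-up): 16 h compound, 100 nM thapsigargin for 4 h, then extracellular luciferase luminescence.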
# [12] = Stat Signaling Pathway (AID 446); settings: ME-180 (cervical carcinoma) SIE beta-lactamase reporter, IL-6 stimulated, 5 h; at 7.69 µM (top of the series) unless noted
# Outline: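 Compound effects on IL-6-induced STAT reporter activity were measured in ME-180 cells. After overnight culture, cells were co-treated with 40 pM IL-6 for 5 hrs before beta-lactamase substrate loading at room temperature.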
# [13] = target: Glucocorticoid receptor (Homo sapiens) (UniProt P04150); test: GR-GFP Redistribution (AID 450;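 active = compounds whose dose series gives a full or clear partial fitted curve of increased nuclear translocation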; also: potency is read from the fitted curve at half-maximal effect); settings: U2OS GR-GFP nuclear translocation, laser cytometry, 2 h
# [14] = target: Ubiquitin carboxyl-terminal hydrolase 1 (Homo sapiens) (UniProt O94782); test: Inhibitors of USP1/UAF1: Pilot qHTS (AID 504865; active = well fitted curve in the direction sought with a large enough effect; an effect the other way counts as inactive or inconclusive;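 also: rhodamine fluorescence freed from ubiquitin-rhodamine substrate followed over time; top concentration of the series differs between compounds; % is scaled to controls: 0 for no effect and ±100 for the full control effect; nearly all actives have a fitted effect of over 35% in size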); settings: purified USP1/UAF1, Ub-rhodamine cleavage fluorescence; series mostly up to 54.9 µM
# Outline: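 In 50mM HEPES pH 7.8 containing 0.5mM EDTA, 1mM TCEP, 0.1 mg/ml BSA and 0.01% Tween-20, 1nM USP1/UAF1 is exposed to compound for 15 min, then Ub-Rho (150nM final) is added and fluorescence is read over time.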
# [15] = Confirmation and Secondary Assay for Modulators of Hemoglobin Beta Chain Splicing at IVS2 654 locus (AID 910; active = well fitted curve in the direction sought with a large enough effect; an effect the other way counts as inactive or inconclusive;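 also: HeLa cells stably carrying EGFP split by mutant beta-globin IVS2-654 intron; % of control where 0% means no effect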); settings: HeLa EGFP-654 splicing reporter, GFP fluorescence, 48 h; series mostly up to 38.3 µM
# Outline: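 HeLa cells stably expressing EGFP interrupted by β-globin IVS2-654 intron, seeded overnight in Opti-MEM/2% FCS, then treated 2 days at 37 °C. Restored splicing read as total peak GFP intensity per well by laser scanning cytometry (488 nm excitation, 500–520 nm emission); 500 nM antisense PNA as control.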
# [16] = Confirmation and Secondary Assay for Modulators of Hemoglobin Beta Chain Splicing at IVS2 705 locus (AID 930; active = well fitted curve in the direction sought with a large enough effect; an effect the other way counts as inactive or inconclusive;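 also: HeLa cells stably expressing the EGFP-705 splicing reporter; GFP fluorescence per well restored by corrected splicing of the IVS2-705 intron in EGFP; % of control where 0% means no effect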); settings: HeLa EGFP-705 splicing reporter, GFP fluorescence, 48 h; series mostly up to 38.3 µM
# Outline: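 HeLa cells stably carrying EGFP interrupted by mutant beta-globin intron 2 (IVS2-705) treated 2 days at 37C with compound; 500 nM antisense PNA as control. Correct splicing read as total peak GFP intensity per well by laser-scanning cytometry.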
# [17] = target: Cytochrome P450 3A4 (Homo sapiens) (UniProt P08684); test: qHTS Assay for Inhibitors and Substrates of Cytochrome P450 3A4 (AID 884; active = well fitted curve in the direction sought with a large enough effect; an effect the other way counts as inactive or inconclusive; also: potency is read from the fitted curve at half-maximal effect; nearly all actives have a fitted effect of over 50% in size); settings: recombinant CYP3A4, Luciferin-PPXE luminescence; series mostly up to 57.1 µM
# Outline: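 Luminescent readout of luciferin produced by CYP3A4 (20 nM) dealkylation of Luciferin-PPXE, 25 uM (its KM). NADPH-driven reaction ran 60 min at RT after 10 min compound preincubation; data scaled to 57 uM ketoconazole as 100% inhibition.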
# [18] = target: Cytochrome P450 2D6 (Homo sapiens) (UniProt P10635); test: qHTS Assay for Inhibitors and Substrates of Cytochrome P450 2D6 (AID 891; active = well fitted curve in the direction sought with a large enough effect; an effect the other way counts as inactive or inconclusive; also: nearly all actives have a fitted effect of over 60% in size; also: potency is read from the fitted curve at half-maximal effect); settings: recombinant CYP2D6, luciferin-ME EGE luminescence; series mostly up to 57.1 µM
# Outline: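 Luminescent read-out of luciferin formed by 5 nM human CYP2D6 demethylating 30 uM Luciferin-ME EGE (Km level) over 60 min at room temperature after NADPH regeneration addition. Data normalized to full inhibition by 1.43 uM quinidine.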
# [19] = measured here: cell count channel max response
# [20] = measured here: lipid channel max response
# Chain of Cytochrome P450 1A2 (Homo sapiens) (P05177 whole entry, looked up): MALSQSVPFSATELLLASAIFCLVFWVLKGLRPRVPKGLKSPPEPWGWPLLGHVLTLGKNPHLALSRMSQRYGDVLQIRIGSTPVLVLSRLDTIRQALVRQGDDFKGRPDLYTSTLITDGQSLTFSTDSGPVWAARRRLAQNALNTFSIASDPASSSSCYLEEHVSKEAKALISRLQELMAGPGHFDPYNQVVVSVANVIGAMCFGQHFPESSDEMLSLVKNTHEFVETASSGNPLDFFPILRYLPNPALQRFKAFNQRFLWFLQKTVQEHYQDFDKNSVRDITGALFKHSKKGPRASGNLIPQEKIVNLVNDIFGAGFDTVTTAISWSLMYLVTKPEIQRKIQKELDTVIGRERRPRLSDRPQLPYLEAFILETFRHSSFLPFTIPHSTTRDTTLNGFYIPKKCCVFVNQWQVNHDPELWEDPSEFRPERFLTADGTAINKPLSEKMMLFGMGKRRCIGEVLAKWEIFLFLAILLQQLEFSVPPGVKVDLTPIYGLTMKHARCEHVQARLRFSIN
# Chain of Glucocorticoid receptor (Homo sapiens) (P04150 whole entry, looked up, the tested form may be a part): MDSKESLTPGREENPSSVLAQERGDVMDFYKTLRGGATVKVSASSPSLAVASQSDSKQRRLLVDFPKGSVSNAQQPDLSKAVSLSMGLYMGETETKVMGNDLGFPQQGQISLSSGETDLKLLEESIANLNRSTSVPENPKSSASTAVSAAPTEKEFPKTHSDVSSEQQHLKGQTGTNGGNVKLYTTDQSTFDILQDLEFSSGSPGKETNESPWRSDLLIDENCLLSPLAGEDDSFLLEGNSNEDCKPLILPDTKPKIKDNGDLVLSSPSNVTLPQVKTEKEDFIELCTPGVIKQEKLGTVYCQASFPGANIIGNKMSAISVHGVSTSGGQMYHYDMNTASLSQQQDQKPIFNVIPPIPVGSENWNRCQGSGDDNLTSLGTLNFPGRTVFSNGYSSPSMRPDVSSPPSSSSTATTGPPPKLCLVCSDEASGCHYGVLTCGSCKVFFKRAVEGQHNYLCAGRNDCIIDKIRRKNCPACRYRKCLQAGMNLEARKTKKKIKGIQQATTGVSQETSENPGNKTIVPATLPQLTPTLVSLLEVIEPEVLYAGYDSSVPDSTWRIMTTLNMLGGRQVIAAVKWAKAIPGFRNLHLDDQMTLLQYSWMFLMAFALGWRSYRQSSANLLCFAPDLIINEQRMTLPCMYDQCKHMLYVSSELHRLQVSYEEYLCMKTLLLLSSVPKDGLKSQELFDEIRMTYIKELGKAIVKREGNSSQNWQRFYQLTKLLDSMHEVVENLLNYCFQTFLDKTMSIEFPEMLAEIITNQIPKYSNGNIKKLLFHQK
# Chain of Ubiquitin carboxyl-terminal hydrolase 1 (Homo sapiens) (O94782 whole entry, looked up): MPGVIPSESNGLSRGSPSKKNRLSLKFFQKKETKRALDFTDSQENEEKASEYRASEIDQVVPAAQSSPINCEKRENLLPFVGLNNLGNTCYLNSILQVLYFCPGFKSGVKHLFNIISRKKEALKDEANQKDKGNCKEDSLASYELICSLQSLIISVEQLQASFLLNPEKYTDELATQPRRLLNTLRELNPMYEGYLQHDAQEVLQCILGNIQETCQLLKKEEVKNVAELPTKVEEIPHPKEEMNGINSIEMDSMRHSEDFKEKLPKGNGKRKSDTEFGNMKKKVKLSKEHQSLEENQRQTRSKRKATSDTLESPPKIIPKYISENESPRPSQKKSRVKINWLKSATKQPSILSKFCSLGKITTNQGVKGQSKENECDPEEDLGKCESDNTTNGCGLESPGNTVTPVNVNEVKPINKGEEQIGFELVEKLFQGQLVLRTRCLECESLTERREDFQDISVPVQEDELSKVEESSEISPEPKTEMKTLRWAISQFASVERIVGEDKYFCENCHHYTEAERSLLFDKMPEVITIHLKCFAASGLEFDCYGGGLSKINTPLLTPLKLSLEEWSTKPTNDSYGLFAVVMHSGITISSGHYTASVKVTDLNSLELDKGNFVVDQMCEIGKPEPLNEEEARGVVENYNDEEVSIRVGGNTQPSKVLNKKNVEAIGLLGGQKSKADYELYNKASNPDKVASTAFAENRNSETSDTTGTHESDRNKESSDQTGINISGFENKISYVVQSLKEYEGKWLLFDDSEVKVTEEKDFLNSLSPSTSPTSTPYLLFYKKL
# Chain of 3',5'-cyclic-AMP phosphodiesterase 4B (Homo sapiens) (Q07343 whole entry, looked up): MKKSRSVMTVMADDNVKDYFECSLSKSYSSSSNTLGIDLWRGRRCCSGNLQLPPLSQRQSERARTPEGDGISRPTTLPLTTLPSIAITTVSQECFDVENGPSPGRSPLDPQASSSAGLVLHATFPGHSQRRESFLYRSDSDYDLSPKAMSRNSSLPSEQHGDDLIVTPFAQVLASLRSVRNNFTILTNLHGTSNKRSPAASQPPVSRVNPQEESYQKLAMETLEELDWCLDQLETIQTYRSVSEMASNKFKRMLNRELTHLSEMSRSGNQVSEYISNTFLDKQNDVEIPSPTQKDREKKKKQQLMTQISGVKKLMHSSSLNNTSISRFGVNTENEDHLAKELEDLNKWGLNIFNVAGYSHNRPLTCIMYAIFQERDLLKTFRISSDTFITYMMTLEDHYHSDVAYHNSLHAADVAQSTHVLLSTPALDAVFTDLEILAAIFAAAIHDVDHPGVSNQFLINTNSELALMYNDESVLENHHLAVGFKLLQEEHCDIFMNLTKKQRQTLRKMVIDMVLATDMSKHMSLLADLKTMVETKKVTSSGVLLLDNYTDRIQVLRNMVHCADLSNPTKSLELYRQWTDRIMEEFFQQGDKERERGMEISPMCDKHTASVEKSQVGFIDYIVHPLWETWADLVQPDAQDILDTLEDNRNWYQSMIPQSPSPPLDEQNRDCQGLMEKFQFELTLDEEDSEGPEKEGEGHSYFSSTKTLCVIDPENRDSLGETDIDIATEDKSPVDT
# Chain of Lysosomal acid glucosylceramidase (Homo sapiens) (P04062 whole entry, looked up): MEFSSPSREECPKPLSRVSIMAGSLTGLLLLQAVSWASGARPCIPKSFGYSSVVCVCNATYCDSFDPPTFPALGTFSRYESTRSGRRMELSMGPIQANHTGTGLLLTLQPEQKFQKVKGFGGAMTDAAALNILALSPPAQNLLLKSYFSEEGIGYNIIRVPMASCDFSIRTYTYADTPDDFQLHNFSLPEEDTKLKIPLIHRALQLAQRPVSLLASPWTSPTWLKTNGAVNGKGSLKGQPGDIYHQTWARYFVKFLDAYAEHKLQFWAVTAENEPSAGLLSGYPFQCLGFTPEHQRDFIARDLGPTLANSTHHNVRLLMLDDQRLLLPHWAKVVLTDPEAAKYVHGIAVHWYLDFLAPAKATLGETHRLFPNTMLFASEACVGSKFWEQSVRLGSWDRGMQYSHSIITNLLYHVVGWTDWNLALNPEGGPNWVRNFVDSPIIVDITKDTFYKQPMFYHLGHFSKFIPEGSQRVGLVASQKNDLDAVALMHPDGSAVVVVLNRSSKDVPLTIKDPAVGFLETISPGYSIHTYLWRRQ
# Chain of Cytochrome P450 3A4 (Homo sapiens) (P08684 whole entry, looked up): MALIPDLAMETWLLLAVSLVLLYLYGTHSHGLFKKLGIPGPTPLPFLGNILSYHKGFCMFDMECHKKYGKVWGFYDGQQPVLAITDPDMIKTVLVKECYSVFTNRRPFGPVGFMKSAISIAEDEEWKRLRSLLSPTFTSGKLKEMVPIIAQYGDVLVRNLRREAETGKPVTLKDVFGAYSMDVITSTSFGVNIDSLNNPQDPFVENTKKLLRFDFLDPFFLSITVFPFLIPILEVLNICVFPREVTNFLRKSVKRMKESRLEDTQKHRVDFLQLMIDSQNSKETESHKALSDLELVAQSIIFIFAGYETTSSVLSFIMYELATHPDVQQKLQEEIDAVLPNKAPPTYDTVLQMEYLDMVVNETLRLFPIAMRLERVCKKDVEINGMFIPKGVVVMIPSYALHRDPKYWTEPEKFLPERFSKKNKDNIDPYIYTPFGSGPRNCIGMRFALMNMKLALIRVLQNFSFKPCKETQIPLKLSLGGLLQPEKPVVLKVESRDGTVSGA
# Chain of Cytochrome P450 2D6 (Homo sapiens) (P10635 whole entry, looked up): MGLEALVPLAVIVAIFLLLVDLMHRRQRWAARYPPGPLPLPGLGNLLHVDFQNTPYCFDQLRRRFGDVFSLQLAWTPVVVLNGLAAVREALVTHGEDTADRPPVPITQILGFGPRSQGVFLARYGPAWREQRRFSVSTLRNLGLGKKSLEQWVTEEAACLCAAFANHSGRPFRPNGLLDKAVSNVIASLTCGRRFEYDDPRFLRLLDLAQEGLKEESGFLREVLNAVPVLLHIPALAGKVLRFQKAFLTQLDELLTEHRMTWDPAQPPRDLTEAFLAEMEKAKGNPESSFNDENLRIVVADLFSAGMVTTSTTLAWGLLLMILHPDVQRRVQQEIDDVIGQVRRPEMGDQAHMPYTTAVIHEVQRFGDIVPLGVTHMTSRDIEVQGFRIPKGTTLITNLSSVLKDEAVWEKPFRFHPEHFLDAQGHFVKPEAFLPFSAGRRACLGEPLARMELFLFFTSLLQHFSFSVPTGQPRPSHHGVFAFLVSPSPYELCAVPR
# Chain of Cytochrome P450 2C19 (Homo sapiens) (P33261 whole entry, looked up): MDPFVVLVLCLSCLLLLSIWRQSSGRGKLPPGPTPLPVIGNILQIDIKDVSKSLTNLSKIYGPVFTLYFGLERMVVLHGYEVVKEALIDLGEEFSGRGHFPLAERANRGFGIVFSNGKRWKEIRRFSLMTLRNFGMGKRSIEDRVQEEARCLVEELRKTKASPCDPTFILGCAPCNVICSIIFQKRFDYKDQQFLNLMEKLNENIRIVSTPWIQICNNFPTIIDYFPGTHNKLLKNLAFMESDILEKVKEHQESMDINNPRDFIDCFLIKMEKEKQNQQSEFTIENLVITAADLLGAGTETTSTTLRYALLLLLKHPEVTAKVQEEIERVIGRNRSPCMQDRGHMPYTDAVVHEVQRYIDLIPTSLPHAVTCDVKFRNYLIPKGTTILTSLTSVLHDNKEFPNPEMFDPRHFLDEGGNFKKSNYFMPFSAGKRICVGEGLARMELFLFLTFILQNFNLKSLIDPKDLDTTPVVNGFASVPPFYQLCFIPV
Compound,Potency [1],"activity change, negative = inhibition [2]",Potency [3],"activity change, negative = inhibition [4]",Potency [5],outcome [6],Potency [7],Potency [8],Potency [9],"activity change, negative = inhibition [10]","max response [10, 19] [%]","max response [10, 20] [%]",Potency [11],"activity, negative = inhibition [12]",Potency [13],Potency [14],outcome [15],outcome [16],Potency [17],Potency [18]
COCC(=O)N1CCC2(CCCN(C(=O)Nc3ccc(OC)cc3)C2)CC1,> 11.4 µM (inactive),-3.98% (inactive),inactive,13.5% (inactive),> 46 µM (inactive),inactive,inactive,inactive,inactive,5.43% (inactive),13.8,18.7,inactive,,,,,,,
Cn1c(=O)cnc2cnc(OCc3ccccc3)nc21,> 11.4 µM (inactive),-10.8% (inactive),,0.699% (inactive),> 46 µM (inactive),inactive,inactive,,,9.09% (inactive),18.8,26,inactive,-10.5% (inactive),> 9.22 µM (inactive),inactive,,,,
COc1ccc(C(=O)N2CCC3(CC2)CN(C(=O)Nc2cccc(C#N)c2)C3)cc1,> 11.4 µM (inactive),-3.72% (inactive),inactive,16.2% (inactive),> 46 µM (inactive),inactive,inactive,inactive,,6.5% (inactive),13.9,18.3,inactive,,,,,,,
N#Cc1ccccc1-c1ccc2ncnc(N3CCNCC3)c2c1,,6.5% (inactive),3.98 µM (active),17.9% (inactive),> 46 µM (inactive),inactive,inactive,inactive,,7.44% (inactive),18.9,26.9,inactive,2.26% (inactive),> 46 µM (inactive),inactive,inactive,inactive,,
Cc1noc(C)c1-c1nccc(NCc2cccnc2)n1,> 11.4 µM (inactive),7.38% (inactive),,-9.01% (inactive),> 46 µM (inactive),inactive,inactive,inactive,,4.68% (inactive),14.6,21.8,inactive,10.1% (inactive),> 46 µM (inactive),inactive,inactive,inactive,3.98 µM (active),
COc1ncc2ncc(=O)n(Cc3cccs3)c2n1,,1.19% (inactive),10 µM (active),-2.85% (inactive),> 46 µM (inactive),inactive,,inactive,,4.1% (inactive),9.65,19.6,inactive,-3.48% (inactive),> 9.22 µM (inactive),,,,,
COc1ccc(NC(=O)N2CC[C@@]3(CCCN(C(=O)c4csnn4)C3)C2)cc1,> 11.4 µM (inactive),-1.53% (inactive),,17.4% (inactive),> 46 µM (inactive),inactive,inactive,inactive,,5.36% (inactive),14.7,23.5,inactive,7.84% (inactive),,,,,,
O=C(c1ccncc1)N1CCC2(CC1)CN(c1cccc(-c3ccccc3)c1)C2,> 11.4 µM (inactive),-2.83% (inactive),15.8 µM (active),7.15% (inactive),> 46 µM (inactive),,inactive,inactive,,-2.24% (inactive),13.1,11.3,inactive,,,,,,,
CC(=O)N1CCC[C@@]2(CCN(Cc3ccccc3)C2)C1,> 11.4 µM (inactive),-2.69% (inactive),inactive,17.1% (inactive),> 46 µM (inactive),inactive,inactive,inactive,,6.41% (inactive),8.55,16.4,inactive,,,,,,,
Cn1cccc1C(=O)N1CCC[C@@]2(CCN(Cc3ccccc3)C2)C1,> 11.4 µM (inactive),-8.23% (inactive),10 µM (active),-14.1% (inactive),> 46 µM (inactive),inactive,inactive,inactive,,3.81% (inactive),5.36,9.58,inactive,,,,,,,2 µM (active)
COCCNc1ccnc(-c2ccccc2CN(C)C)n1,> 11.4 µM (inactive),3.13% (inactive),,-0.192% (inactive),> 46 µM (inactive),inactive,inactive,,,1.95% (inactive),-5.81,7.72,inactive,11.3% (inactive),> 46 µM (inactive),inactive,inactive,inactive,,
CC(C)NC(=O)N1CCCC2(CCN(C(=O)c3cccc(F)c3)CC2)C1,> 11.4 µM (inactive),-13.6% (inactive),,-16.5% (inactive),> 46 µM (inactive),inactive,inactive,inactive,,3.5% (inactive),20.4,27.6,inactive,-2.81% (inactive),,,,,,inactive
CS(=O)(=O)N1CCC[C@@]2(CCN(Cc3ccccc3)C2)C1,> 11.4 µM (inactive),0.761% (inactive),,1.85% (inactive),> 46 µM (inactive),inactive,inactive,,,2.55% (inactive),2.42,7.6,inactive,23.6% (inactive),,,,,,
